Screening results from PubChem BioAssay.
SRC3 inh = SRC3 coactivator transcriptional activity inhibitors, primary screen, cell-based, luminescence | HEK293 GAL4-SRC3 luciferase reporter | 360,000 compounds, 0.17% hits | Nuclear receptor coactivator 3 (Homo sapiens), Q9Y6Q9 | inhibition, % at 3.6 µM;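 active = inhibition above a per-campaign cutoff, the mean of all compounds plus 3 SD, cut at about 60% in these data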;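 also: higher means less SRC3-driven luciferase light from the GAL4 reporter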
COUP-TFII inh = NR2F2 transcriptional activity inhibitors, primary screen, cell-based, luciferase reporter, HEK293T, luminescence. COUP transcription factor 2 (Homo sapiens), P24468. HEK293T NGFI-A luciferase reporter. 370,000 compounds, 0.7% hits. AID 686940, 2013. inhibition, % at 8.6 µM;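 active = inhibition above a per-plate cutoff, mean inhibition of test wells between control levels plus 3 SD, cut at about 38% in these data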;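 also: cells cotransfected with COUP-TFII expression vector driving the NGFI-A reporter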
SRC2 inh = inhibition of GAL4-SRC2 driven luciferase reporter, primary screen, SRC2 inhibitor project, cell-based, luminescence; Nuclear receptor coactivator 2 (Homo sapiens), Q15596; inhibition, % at 9 µM; HEK293 GAL4-SRC2 luciferase reporter; 370,000 compounds, 0.17% hits;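 active = inhibition above the mean inhibition of all tested compounds plus 3 SD, set per campaign, cut at about 52% in these data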
Target sequence (Q15596 whole entry, looked up, the tested form may be a part): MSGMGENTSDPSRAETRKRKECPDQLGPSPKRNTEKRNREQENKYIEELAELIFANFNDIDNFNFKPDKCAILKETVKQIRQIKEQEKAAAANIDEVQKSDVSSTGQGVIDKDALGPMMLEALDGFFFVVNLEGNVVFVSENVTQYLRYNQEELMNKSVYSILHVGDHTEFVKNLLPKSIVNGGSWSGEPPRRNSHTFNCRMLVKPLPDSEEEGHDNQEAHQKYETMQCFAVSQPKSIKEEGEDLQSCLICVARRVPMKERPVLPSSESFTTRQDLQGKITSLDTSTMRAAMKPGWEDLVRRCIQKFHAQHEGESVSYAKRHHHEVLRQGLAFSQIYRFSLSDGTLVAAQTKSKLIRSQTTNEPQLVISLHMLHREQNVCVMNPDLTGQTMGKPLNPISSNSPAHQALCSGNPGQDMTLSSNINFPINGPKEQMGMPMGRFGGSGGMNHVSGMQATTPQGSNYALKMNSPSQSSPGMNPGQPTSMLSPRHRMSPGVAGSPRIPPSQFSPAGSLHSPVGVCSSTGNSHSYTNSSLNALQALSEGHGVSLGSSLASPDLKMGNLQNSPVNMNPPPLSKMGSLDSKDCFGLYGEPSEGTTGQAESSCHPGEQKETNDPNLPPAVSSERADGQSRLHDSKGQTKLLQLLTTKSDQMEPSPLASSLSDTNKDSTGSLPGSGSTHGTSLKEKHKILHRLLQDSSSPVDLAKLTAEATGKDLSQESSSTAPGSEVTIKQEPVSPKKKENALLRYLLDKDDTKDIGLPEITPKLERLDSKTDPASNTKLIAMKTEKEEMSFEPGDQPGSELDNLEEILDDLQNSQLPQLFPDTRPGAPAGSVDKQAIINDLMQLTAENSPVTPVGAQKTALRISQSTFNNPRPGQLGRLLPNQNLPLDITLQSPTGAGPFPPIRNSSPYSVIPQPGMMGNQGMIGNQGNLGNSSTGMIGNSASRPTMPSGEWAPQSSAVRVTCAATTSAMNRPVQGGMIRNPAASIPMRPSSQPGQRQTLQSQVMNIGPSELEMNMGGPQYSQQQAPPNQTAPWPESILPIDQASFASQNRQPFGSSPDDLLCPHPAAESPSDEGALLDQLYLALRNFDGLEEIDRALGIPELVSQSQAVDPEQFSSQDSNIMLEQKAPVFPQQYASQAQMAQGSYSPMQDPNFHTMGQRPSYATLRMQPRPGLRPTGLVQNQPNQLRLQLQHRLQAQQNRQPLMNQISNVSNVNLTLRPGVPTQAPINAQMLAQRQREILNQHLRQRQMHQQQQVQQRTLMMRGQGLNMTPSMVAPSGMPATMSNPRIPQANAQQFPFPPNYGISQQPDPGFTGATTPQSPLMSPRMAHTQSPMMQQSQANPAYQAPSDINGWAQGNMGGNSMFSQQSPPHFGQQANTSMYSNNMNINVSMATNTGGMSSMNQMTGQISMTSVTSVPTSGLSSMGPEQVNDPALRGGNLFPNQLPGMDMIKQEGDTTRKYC
Gli-Sufu block = Gli-Sufu pathway antagonists, primary screen, luciferase luminescence, Sufu-KO-LIGHT cells, uHTS; inhibition, % at 5 µM; AID 588413, 2011; Sufu-KO-LIGHT fibroblasts, Gli luciferase reporter luminescence; 340,000 compounds, 0.74% hits;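 active = inhibition above about 55%, limit read from the data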
SRC1 inh = SRC1 coactivator transcriptional activity inhibitors, primary screen, cell-based, luminescence. Nuclear receptor coactivator 1 (Homo sapiens), Q15788. HEK293 GAL4-SRC1 luciferase reporter. inhibition, % at 3.6 µM. 360,000 compounds, 0.12% hits. AID 588354, 2011;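 active = inhibition above the campaign mean plus 3 SD, with each screening campaign given its own cutoff, cut at about 60% in these data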
LRH-1 inv ag = LRH-1 (NR5A2) inverse agonists, primary screen, cell-based, luminescence, HEK293T, StAR-luciferase reporter; LRH-1 transfected, 24 h; Nuclear receptor subfamily 5 group A member 2 (Homo sapiens), O00482; inhibition, % at 3.6 µM; 360,000 compounds, 0.13% hits;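 active = inhibition above the mean inhibition of all tested compounds plus 3 SD, cut at about 73% in these data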
Gal4-VP16 ctr = Gal4-VP16 luciferase reporter inhibitors, counter-screen for COUP-TFII antagonist project, cell-based, luminescence, HEK293; shares compounds with COUP-TFII inh; inhibition, % at 8.5 µM; 2,500 compounds, 25% hits; AID 687007, 2013; in the data active = inhibition above about 13%
NR2F2 inh conf = NR2F2 transcriptional activity inhibitors, confirmation, cell-based, luciferase reporter, HEK293, triplicate. shares compounds with COUP-TFII inh. HEK293 NGFI-A luciferase reporter, luminescence. inhibition, % at 8.5 µM. 2,500 compounds, 45% hits;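 active = mean inhibition over three repeats above a set limit taken from the earlier primary screen, cut at about 38% in these data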
A number is an active result; 0 = inactive; - = not tested or not shown. Only some compounds are listed: those with a hit (about 1.3% of all), similar ones and a draw of the others.

SMILES | SRC3 inh | COUP-TFII inh | SRC2 inh | Gli-Sufu block | SRC1 inh | LRH-1 inv ag | Gal4-VP16 ctr | NR2F2 inh conf
CCCCCCC(=O)N(O)C1CC(=O)N(c2ccc(Cl)cc2)C1=O (stereo not drawn) | 0 | 52 | 0 | 0 | 0 | 0 | 0 | 39
O=C1NCCN1CCN1CCC(c2cn(-c3ccc(F)cc3)c3ccc(Cl)cc23)CC1 | - | 43 | 0 | - | - | - | 0 | 0
CCN1CCN(C(=O)/C=C/c2ccc(F)cc2)CC1 | 0 | 0 | 0 | 0 | 0 | 0 | - | -
c1ccc(CN2CCC(Nc3ncnc4sccc34)CC2)cc1 | 0 | 0 | 0 | 0 | 0 | 0 | - | -
O=C1C(=O)c2cccnc2-c2ncccc21 | 91 | 103 | 94 | - | 89 | 104 | 97 | 112
COc1ccc(CNC(=O)c2cc(S(=O)(=O)N3CCCCC3)ccc2Cl)cc1OC | 0 | 51 | 0 | 0 | 0 | 0 | 0 | 0
O=C(CN1CCN(C(=O)CNC(=O)c2ccc(-c3ccccc3)cc2)CC1)Nc1ccccc1Cl | 0 | 50.4 | 0 | - | 0 | 0 | 0 | 0
Cc1ccc(-c2csc3ncnc(NCCN4CCOCC4)c23)cc1 | 0 | 38 | 0 | 0 | 0 | 0 | 0 | 0
Cc1cc2c(c(=O)o1)[C@@]1(C(=O)N(c3ccccc3)c3ccccc31)C1=C(CCCC1=O)O2 | - | 0 | 0 | - | - | - | - | -
CCCCN1CN2CCc3ccccc3C2CS1(=O)=O (stereo not drawn) | - | 0 | 0 | - | - | - | - | -
O=C(Nc1cccc(Cl)c1)c1ccc(F)c(S(=O)(=O)NCc2cccs2)c1 | 0 | 38 | 0 | 0 | 0 | 0 | 0 | 0
C/C(=N\Nc1cccc2cccnc12)c1ccccn1 | 0 | 0 | 0 | 0 | 0 | 0 | - | -
CCC1Sc2ccc(S(=O)(=O)Nc3ccc(OC)c(OC)c3)cc2NC1=O (stereo not drawn) | 0 | 52 | 0 | 0 | 0 | 0 | 0 | 0
CC(=O)Nc1sc2c(c1-c1nc(-c3ccccc3)cs1)CCN(C(C)C)C2 | - | 0 | - | - | - | - | - | -
O=C(CSc1nnc(-c2cccnc2)n1-c1ccc(Cl)cc1)c1ccc2ccccc2c1 | - | 0 | 0 | - | - | - | - | -
O=C(OC12CCCN(C1)/C(=C/c1ccncc1)C2)c1ccc(F)cc1 (stereo not drawn) | - | 0 | 0 | - | - | - | - | -
Cc1ccc(C(=O)Nc2cc(C(C)C)c(O)c(C(C)C)c2)cc1 | 0 | 46 | 0 | 0 | 0 | 0 | 0 | 0
COc1ccccc1N1CCN(C(=O)CSc2nnc3n2C(C)(C)Cc2ccccc2-3)CC1 | 0 | 63 | 0 | 0 | 0 | 0 | 0 | 45
O=C(O)c1cccc2c1C(=O)c1ccccc1-2 | 0 | 0 | 0 | 0 | 0 | 0 | - | -
CNC(=O)c1cc(Oc2ccc(NC(=O)Nc3ccc(Cl)c(C(F)(F)F)c3)cc2)ccn1 | 0 | 72 | 65 | 0 | 0 | 0 | 15 | 48
Cc1cc2nc(-c3cccnc3SCC(=O)NCc3ccco3)[nH]c2cc1C | 0 | 0 | 0 | 0 | 0 | 0 | - | -
O=C(Nc1ccc(F)cc1)Nc1nc2ncccn2c1-c1ccc(F)cc1 | - | 0 | 0 | - | - | - | - | -
CCC(C)Nc1nc(-c2ccccn2)nc2ccccc12 (stereo not drawn) | 64 | 38 | 0 | 0 | 0 | 81 | 0 | 0
O=C1CCCN2N=C(SCC(=O)Nc3cccc(C(F)(F)F)c3)SC2=N1 | 0 | 53 | 0 | 0 | 0 | 0 | 0 | 50
CCc1nc2ccc(C(=O)Nc3cc(-c4ccccc4)ccc3OC)cn2c1N(C)Cc1ccc(OC)cc1 | 0 | 0 | 0 | - | 0 | 0 | - | -
SMILES | SRC3 inh | COUP-TFII inh | SRC2 inh | Gli-Sufu block | SRC1 inh | LRH-1 inv ag | Gal4-VP16 ctr | NR2F2 inh conf
CC(C)(C)c1ccc(Oc2ccc(N)cn2)cc1 | 0 | 78 | 86 | 0 | 0 | 0 | 76 | 67
CCC(NC(=O)Nc1nnc(C(F)(F)F)s1)(C(F)(F)F)C(F)(F)F | 76 | 67 | 0 | 0 | 0 | 0 | 17 | 60
CC1(C)OC(=O)C2=C(CC(CCc3ccccc3)OC2c2ccc(F)cc2)O1 (stereo not drawn) | - | 0 | 0 | - | - | - | - | -
COC(=O)C1=C(C)N(Cc2cccc(C(F)(F)F)c2)C(=NCc2ccc(OC)cc2)NC1c1ccc(F)cc1 (stereo not drawn) | - | 0 | 0 | - | - | - | - | -
C=CCn1c(SCC(=O)NC2CCS(=O)(=O)C2)nc2scc(C3CC3)c2c1=O (stereo not drawn) | 0 | 0 | 0 | 0 | 0 | 0 | - | -
CC1=CC(=O)C(C2CCCCC2)=C/C1=N\OS(=O)(=O)c1ccccc1 | - | 48.2 | - | - | - | - | 0 | 0
CC(C)(C)c1ccc(-c2cn(-c3ccc(Br)cc3)c3[n+]2CCCS3)cc1 | 0 | 50 | 0 | 93 | 0 | 83 | 18 | 0
CCCCCCCCCCn1ccc(=N)cc1 | 71 | 82 | 0 | 88 | 0 | 86 | 13 | 79
Cc1ccccc1CS(=O)(=O)Cc1ccc(C(=O)Nc2ccc(F)cc2)o1 | - | 53 | 0 | - | - | - | 0 | 0
COc1ccc(OCCN2CCN(S(=O)(=O)c3ccccc3C(F)(F)F)CC2)cc1 | 0 | 41.0 | 0 | 0 | 0 | 0 | 0 | 0
CC1Cc2cc(-c3csc(NC(=O)Cc4ccccc4)n3)ccc2N1S(C)(=O)=O (stereo not drawn) | 0 | 75 | 0 | 0 | 0 | 0 | 0 | 49
COC(=O)[C@]12C[C@H](CC(=O)NCCCN3CCCC3=O)C(=O)N(CCc3ccc(OC)c(OC)c3)C1=C[C@H](C(C)(C)C)O[C@@H]2C | - | 0 | 0 | - | - | - | - | -
Cc1cc(C(=O)COC(=O)c2cccc(S(=O)(=O)N(C)C)c2)c(C)n1CC1CCCO1 (stereo not drawn) | 0 | 0 | 0 | 0 | 0 | 0 | - | -
COc1cccc(CNC(=S)OC2CCC23CCC(c2ccccc2)CC3)c1 (stereo not drawn) | - | 0 | 0 | - | - | - | - | -
CC(=O)c1sc(Nc2nc3ccc(F)cc3s2)nc1C | 0 | 0 | 0 | 0 | 0 | 0 | - | -
COc1ccc(CCN2CC(C(=O)NCCc3ccc(F)cc3)CCC2=O)cc1 (stereo not drawn) | 0 | 0 | 0 | 0 | 0 | 0 | - | -
Cc1oc(-c2ccc(Cl)cc2)nc1CN1CCCC(C(=O)N2CCN(C(=O)c3ccco3)CC2)C1 (stereo not drawn) | 0 | 74 | 0 | 0 | 0 | 0 | 14 | 63
C=C1C(=O)[C@]23C[C@H]1CCC2[C@@]1(C)C(C[C@@H]3O)[C@](C)(C(=O)OC)CC[C@@H]1OC(C)=O (stereo partly drawn) | 0 | 49 | 59 | - | 0 | 83 | 64 | 52
O=C(NNC(=O)c1ccccc1Cl)c1cccnc1 | 0 | 0 | 0 | 0 | 0 | 0 | - | -
COc1ccc(CNC(=O)c2cccc(S(=O)(=O)N3CCCCC3)c2)cc1OC | 0 | 64 | 0 | 0 | 0 | 0 | 0 | 45
COC(=O)[C@]12C[C@H](CC(=O)N3CCOCC3)C(=O)N(Cc3cccc4ccccc34)C1=C[C@H](COCc1ccccc1)O[C@@H]2C | - | 0 | 0 | - | - | - | - | -
O=S1(=O)c2cc(Cl)ccc2N2CC[C@H](C2)N1Cc1ccc(Cl)c(Cl)c1 | - | 0 | 0 | - | - | - | - | -
